Laboratory results: PubChem BioAssay
Active and inactive are the calls of the source.

Assays:
[1] = tested on: Plasmodium falciparum Sir2 (PF13_0152, Sir2A); assay: pfSir2 binders on small-molecule microarrays, primary screen, biochemical, small-molecule microarray, 635 nm fluorescence (AID 1098); settings: small-molecule microarray binding, fluorescence 635 nm; higher = more signal;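 further: score merges spot fluorescence intensity with its signal-to-noise ratio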
[2] = small-molecule microarray binders of probe aDKK1, primary screen, biochemical, biotinylated probe, 635/667 nm fluorescence (AID 1099); settings: higher = more signal;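 further: score merges 667nm spot fluorescence with signal to noise across triplicate slides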
[3] = small-molecule microarray binders of probe aCHRDL2, primary screen, biochemical, biotinylated probe, 635/667 nm fluorescence (AID 1100); settings: higher = more signal
[4] = splicing luciferase reporter signal modulators, primary screen, spliceosome inhibition project, cell-based, HEK293, splice +/- reporter (AID 1101); settings: luminescence, 24 h, higher = more signal, called active from +8 up or from −8 down;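 further: HEK293 cells carrying a splicing-competent luciferase reporter gene; test concentration not given here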
[5] = biological target: Fibroblast growth factor 10 (Homo sapiens) (UniProt O15520); assay: FGF10 binders on small-molecule microarrays, primary screen, biochemical, small-molecule microarray, 635 nm fluorescence (AID 1102); settings: FGF10 binding, fluorescence 635 nm, higher = more signal
[6] = tested on: glycogen synthase kinase-3 (GSK3A per assay name; protocol says GSK3B); assay: GSK3 binders on small-molecule microarrays, primary screen, biochemical, small-molecule microarray, 635 nm fluorescence, GSK3A (AID 1103); settings: small-molecule microarray binding, fluorescence 635 nm; higher = more signal; further: the record names both GSK3A and GSK3B
[7] = biological target: Epidermal growth factor receptor (Homo sapiens) (UniProt P00533); assay: EGFR binders on small-molecule microarrays, primary screen, biochemical, small-molecule microarray, 635 nm fluorescence (AID 1104); settings: EGFR binding, higher = more signal;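 further: score merges 667 nm emission intensity with spot signal to noise over triplicate slides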
[8] = biological target: Follistatin-related protein 3 (Homo sapiens) (UniProt O95633); assay: FSTL3 binders on small-molecule microarrays, primary screen, biochemical, small-molecule microarray, 635 nm fluorescence (AID 1105); settings: FSTL3 binding, higher = more signal;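 further: score merges emission near 667 nm and signal to noise per printed spot across three slides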
[9] = biological target: Dickkopf-related protein 1 (Homo sapiens) (UniProt O94907); assay: DKK1 binders on small-molecule microarrays, primary screen, biochemical, small-molecule microarray, 635 nm fluorescence scan (AID 1106); settings: DKK1 binding, higher = more signal;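 further: score merges emission near 667 nm with signal to noise over three replicate slides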
[10] = tested on: Inhibin beta A chain (activin A); assay: INHBA (activin A) binders on microarrays, primary screen, biochemical, small-molecule microarray, 635 nm fluorescence scan (AID 1107); settings: small-molecule microarray binding, higher = more signal;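 further: mouse activin A protein probed at 4.33 µg/mL on printed slides; score merges bound-protein fluorescence near 667 nm with spot signal-to-noise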
[11] = tested on: Human papillomavirus type 1a protein E7 (residues 44-93); assay: HPV1a E7 fragment binders on microarrays, primary screen, biochemical, small-molecule microarray, residues 44-93, 635 nm fluorescence (AID 1108); settings: small-molecule microarray binding, fluorescence 635 nm; higher = more signal;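 further: E7 fragment applied at 1 µg/mL in TBST for 1 h at 4 C; score combines spot fluorescence with its signal to noise ratio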
[12] = modulators of HCV replicon luciferase signal, primary screen, HCV replication inhibitor project, Huh7 cells, luciferase reporter (AID 1109); settings: 48 h, higher = more signal;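 further: huh7 hepatoma cells harbouring a luciferase neomycin HCV replicon reporter; luciferase luminescence as measure of HCV replicon replication; test concentration not given here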
[13] = biological target: Left-right determination factor 2 (Homo sapiens) (UniProt O00292); assay: LEFTY2 binders on small-molecule microarrays, primary screen, biochemical, small-molecule microarray, 635 nm fluorescence scan (AID 1110); settings: LEFTY2 binding, higher = more signal
[14] = biological target: Calmodulin-1 (Homo sapiens) (UniProt P0DP23); assay: CALM1 binders on microarrays, EGTA buffer, profiling panel, biochemical, small-molecule microarray, Cy5-labelled CALM1 (AID 1111); settings: Cy5-CALM1 binding fluorescence, higher = more signal;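 further: labelled calmodulin applied in Tris saline Tween buffer holding calcium plus EGTA and DTT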
[15] = biological target: Calmodulin-1 (Homo sapiens) (UniProt P0DP23); assay: calcium-bound CALM1 binders on microarrays, profiling panel, artefact control for SMM control-protein annotation, biochemical, small-molecule microarray, Cy5-labelled CALM1, plus calcium (AID 1112); settings: Cy5-CALM1 binding fluorescence, higher = more signal;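 further: score merges spot fluorescence with signal to noise from triplicate slides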
[16] = small-molecule microarray binders of probe aWnt5a, primary screen, biochemical, biotinylated probe, 635/667 nm fluorescence (AID 1113); settings: higher = more signal;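 further: score merges 667 nm fluorescence intensity with signal-to-noise per printed feature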
[17] = small-molecule microarray binders of probe aShh, primary screen, biochemical, biotinylated probe, 635/667 nm fluorescence (AID 1114); settings: higher = more signal;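 further: probe is biotin-labelled aShh protein from a stem cell growth factor screen; measures binding of labelled protein to compounds printed on the slide; score merges feature fluorescence at 667 nm with signal-to-noise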
[18] = small-molecule microarray binders of probe aNog, primary screen, biochemical, biotinylated probe, 635/667 nm fluorescence (AID 1115); settings: higher = more signal;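 further: probe is biotinylated aNog protein used at 0.15 µg/mL for 1 h at 4 C; z-score combines 667 nm fluorescence of each spot with its signal to noise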
[19] = biological target: Torsin-1A-interacting protein 1 (Homo sapiens) (UniProt Q5JTV8); assay: LAP1 binders from COS7 cell lysate, primary screen, small-molecule microarray, 635/667 nm fluorescence (AID 1116); settings: COS7-hLAP1 lysate binding, 635 nm fluorescence, higher = more signal
[20] = biological target: Alpha-bungarotoxin (Bungarus multicinctus) (UniProt P60615); assay: alpha-bungarotoxin binders on microarray, profiling panel, artefact control for SMM control protein annotation, biochemical, small-molecule microarray, Alexa647 label, 635/667 nm fluorescence (AID 1117); settings: alpha-BTX-A647 binding fluorescence, higher = more signal
Sequence of Alpha-bungarotoxin (Bungarus multicinctus) (P60615 whole entry, looked up): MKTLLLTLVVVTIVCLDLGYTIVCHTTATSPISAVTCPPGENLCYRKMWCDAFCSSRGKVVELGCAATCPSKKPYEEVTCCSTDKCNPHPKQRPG

Sequence of Left-right determination factor 2 (Homo sapiens) (O00292 whole entry, looked up): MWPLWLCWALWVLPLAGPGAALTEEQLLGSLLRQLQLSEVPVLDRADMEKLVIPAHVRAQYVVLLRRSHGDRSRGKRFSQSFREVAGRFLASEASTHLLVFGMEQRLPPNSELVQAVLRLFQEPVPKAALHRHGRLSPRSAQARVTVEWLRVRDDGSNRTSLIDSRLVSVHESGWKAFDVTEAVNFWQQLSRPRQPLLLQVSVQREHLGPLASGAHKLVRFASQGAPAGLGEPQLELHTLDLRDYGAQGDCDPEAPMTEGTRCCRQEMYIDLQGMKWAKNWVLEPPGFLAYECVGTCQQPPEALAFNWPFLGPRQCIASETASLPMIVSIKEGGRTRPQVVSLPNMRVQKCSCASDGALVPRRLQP
Sequence of Epidermal growth factor receptor (Homo sapiens) (P00533 whole entry, looked up): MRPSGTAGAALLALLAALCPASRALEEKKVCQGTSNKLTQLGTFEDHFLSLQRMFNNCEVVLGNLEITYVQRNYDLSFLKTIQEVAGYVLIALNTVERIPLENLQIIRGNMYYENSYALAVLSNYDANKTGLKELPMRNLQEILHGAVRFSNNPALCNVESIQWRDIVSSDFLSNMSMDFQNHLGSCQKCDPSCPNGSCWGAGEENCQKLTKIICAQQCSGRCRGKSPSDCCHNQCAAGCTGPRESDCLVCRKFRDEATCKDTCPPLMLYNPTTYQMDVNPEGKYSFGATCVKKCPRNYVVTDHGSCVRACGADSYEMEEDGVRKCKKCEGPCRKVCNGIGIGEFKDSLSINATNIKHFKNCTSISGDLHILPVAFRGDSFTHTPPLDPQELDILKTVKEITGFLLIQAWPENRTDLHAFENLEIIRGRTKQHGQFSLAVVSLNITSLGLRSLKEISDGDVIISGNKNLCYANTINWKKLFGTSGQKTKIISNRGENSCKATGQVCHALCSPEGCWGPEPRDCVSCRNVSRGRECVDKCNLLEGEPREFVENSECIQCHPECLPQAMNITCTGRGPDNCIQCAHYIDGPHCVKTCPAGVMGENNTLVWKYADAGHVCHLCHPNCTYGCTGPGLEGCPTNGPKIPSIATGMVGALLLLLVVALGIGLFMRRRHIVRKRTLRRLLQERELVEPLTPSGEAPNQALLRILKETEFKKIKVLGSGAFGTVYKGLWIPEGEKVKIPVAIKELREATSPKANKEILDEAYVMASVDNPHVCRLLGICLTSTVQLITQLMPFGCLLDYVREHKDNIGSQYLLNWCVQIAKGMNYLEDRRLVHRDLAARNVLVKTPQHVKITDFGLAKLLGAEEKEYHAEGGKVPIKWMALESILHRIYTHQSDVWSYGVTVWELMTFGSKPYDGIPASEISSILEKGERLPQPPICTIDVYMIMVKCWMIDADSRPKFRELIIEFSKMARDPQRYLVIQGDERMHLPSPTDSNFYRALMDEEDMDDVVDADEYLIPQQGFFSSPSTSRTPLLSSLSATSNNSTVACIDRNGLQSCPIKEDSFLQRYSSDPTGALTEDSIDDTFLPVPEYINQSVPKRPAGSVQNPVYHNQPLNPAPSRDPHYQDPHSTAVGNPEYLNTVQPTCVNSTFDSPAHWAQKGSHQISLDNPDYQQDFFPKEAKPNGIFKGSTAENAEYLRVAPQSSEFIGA
Sequence of Torsin-1A-interacting protein 1 (Homo sapiens) (Q5JTV8 whole entry, looked up): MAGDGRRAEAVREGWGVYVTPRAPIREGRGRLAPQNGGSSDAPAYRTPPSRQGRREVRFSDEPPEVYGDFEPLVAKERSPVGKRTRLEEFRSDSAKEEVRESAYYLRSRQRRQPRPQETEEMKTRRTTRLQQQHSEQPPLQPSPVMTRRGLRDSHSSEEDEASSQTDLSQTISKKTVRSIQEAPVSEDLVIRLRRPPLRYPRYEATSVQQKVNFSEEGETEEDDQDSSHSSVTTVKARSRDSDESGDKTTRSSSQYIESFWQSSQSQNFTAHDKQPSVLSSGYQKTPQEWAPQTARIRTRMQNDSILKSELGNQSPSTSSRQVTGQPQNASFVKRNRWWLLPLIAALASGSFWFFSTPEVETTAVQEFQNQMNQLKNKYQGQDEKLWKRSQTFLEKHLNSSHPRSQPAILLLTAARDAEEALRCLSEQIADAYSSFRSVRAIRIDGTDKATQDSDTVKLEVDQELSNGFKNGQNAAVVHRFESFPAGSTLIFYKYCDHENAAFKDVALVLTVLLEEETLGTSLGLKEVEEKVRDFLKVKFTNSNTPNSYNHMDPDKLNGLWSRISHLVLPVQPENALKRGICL
Sequence of Dickkopf-related protein 1 (Homo sapiens) (O94907 whole entry, looked up): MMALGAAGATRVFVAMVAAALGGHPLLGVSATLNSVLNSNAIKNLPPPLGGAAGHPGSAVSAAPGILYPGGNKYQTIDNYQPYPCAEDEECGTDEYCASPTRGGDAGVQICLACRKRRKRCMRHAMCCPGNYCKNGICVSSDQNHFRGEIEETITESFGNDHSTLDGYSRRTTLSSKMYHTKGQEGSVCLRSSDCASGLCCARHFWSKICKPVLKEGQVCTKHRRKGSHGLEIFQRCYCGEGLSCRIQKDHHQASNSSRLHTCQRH
Sequence of Fibroblast growth factor 10 (Homo sapiens) (O15520 whole entry, looked up): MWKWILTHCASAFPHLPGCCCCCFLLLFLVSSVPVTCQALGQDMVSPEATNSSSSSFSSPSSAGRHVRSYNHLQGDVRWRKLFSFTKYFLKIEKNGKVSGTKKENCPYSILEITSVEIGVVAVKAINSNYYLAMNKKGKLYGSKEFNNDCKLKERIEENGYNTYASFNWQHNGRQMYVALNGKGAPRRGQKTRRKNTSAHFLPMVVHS
Sequence of Follistatin-related protein 3 (Homo sapiens) (O95633 whole entry, looked up): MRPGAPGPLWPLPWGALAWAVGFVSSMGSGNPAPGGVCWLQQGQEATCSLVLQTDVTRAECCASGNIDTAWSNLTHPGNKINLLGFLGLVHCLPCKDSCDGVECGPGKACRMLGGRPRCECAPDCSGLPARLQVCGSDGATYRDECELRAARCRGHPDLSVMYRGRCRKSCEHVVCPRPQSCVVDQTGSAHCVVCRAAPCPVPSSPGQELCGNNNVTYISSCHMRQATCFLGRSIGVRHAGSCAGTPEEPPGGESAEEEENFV

Compound	composite z-score [1]	composite z-score [2]	composite z-score [3]	z-score [4]	composite z-score [5]	composite z-score [6]	composite z-score [7]	composite z-score [8]	composite z-score [9]	composite z-score [10]	composite z-score [11]	z-score [12]	composite z-score [13]	composite z-score [14]	composite z-score [15]	composite z-score [16]	composite z-score [17]	composite z-score [18]	composite z-score [19]	composite z-score [20]
CC(CCN1CCc2nc(-c3ccccc3)c(-c3ccccc3)cc2C1)=NO[C@@H](C)c1cn([C@H](CO)Cc2ccccc2)nn1	0.0154	-0.336	0.119	-1.26 (inactive)	-0.105	-0.335	0.209	0.176	0.175	1.13	-0.127	-0.985	0.555	0.0845	0.444	-0.139	-0.221	-0.305	-0.273	1.42
O=C1[C@H]2[C@H]3[C@H](O)[C@H](O)CC(=NOC[C@@H](O)COCc4ccco4)[C@H]3CC[C@H]2C(=O)N1C1CCCCC1	0.508	-0.565	-1.6	-1.13 (inactive)	0.0351	1.16	0.623	0.499	0.942	1.31	-0.417	-0.353	1.05	-1.04	-1.77	-0.104	-0.138	-0.402	-0.324	-0.32
CCN1C(=O)[C@H]2[C@H]3[C@H](O)[C@H](O)CC(=NOC(C)CN4CCCCc5nc(C)c(C)cc54)[C@@H]3CC[C@H]2C1=O (stereo not given in full)	0.438	-0.206	-0.667	0.279 (inactive)	0.471	0.606	0.78	0.756	0.78	0.834	-0.504	-1.17	0.905	-2.14	-1.31	-0.184	0.0796	-0.0489	-0.401	-0.294
C=CC[C@@H]1C=C[C@H](ON=C2c3cc(OC)ccc3O[C@H](c3cccc(OC)c3)[C@H]2O)[C@@H](CO)O1	0.0678	-0.403	-0.626	-0.766 (inactive)	0.0385	-0.325	0.379	0.0069	0.26	-0.0002	-0.208	-0.892	0.194	-0.569	-0.319	-0.175	-0.288	0.151	-0.103	1.42
CO[C@H]1COC(=O)[C@@H]2CCCN2C(=O)[C@@H](C)COC(=O)CC=C[C@@H]1C	0.474	-0.342	-0.919	0.00841 (inactive)	0.618	1.05	1.15	1.11	1.1	-0.24	-1.03	-0.496	1.2	0.212	-0.823	-0.13	-0.0793	-0.0209	0.626	-1.16
CN(C)c1ccc(C(O)C2C=CC3C(=O)N(c4ccccc4)C(=O)C3N2Nc2ccccc2F)cc1 (stereo not given)	1.58	0.407	0.792	-0.947 (inactive)	-0.235	1.23	-0.675	0.206	-0.606	0.941	1.31	-0.369	-0.633	0.104	-0.472	-0.0685	0.275	0.471	0.838	0.738
CC(C)c1ccc(NN2C(C(O)c3ccc4c(c3)OCO4)C=CC3C(=O)N(c4ccccc4)C(=O)C32)cc1 (stereo not given)	1.19	0.521	0.944	1.18 (inactive)	0.584	1.18	0.407	0.886	0.263	0.581	0.688	1.11	0.168	2.56	1.28	0.0775	0.108	2.13	2.2	1.92
CCc1cccc(NC(=O)O[C@H]2[C@H](OC(=O)Nc3ccc4c(c3)OCO4)[C@@H](OC(=O)Nc3ccc4c(c3)OCO4)[C@@H](OC)O[C@@H]2CO)c1	0.402	-0.144	-0.0627	-0.637 (inactive)	1.38	1.35	0.446	1.32	0.583	0.863	1.4	-0.717	0.645	0.779	-1.12	0.0136	0.214	-0.229	0.577	0.545
COCCOC(=O)N1C(=O)[C@@]2(c3cc(C#Cc4ccc(OC)cc4)ccc31)[C@H](c1ccc(O)cc1)N1[C@H](c3ccccc3)[C@H](c3ccccc3)OC(=O)[C@H]1[C@@H]2C(N)=O	1.49	-0.0422	-0.21	-1.95 (inactive)	1.1	1.25	0.655	1.4	0.56	0.213	1.44	-2.02	0.599	1.06	-0.139	0.0045	0.149	-0.694	0.743	1.16
Cn1cccc1C(O)C1C=CC2C(=O)NC(=O)C2N1Nc1ccccn1 (stereo not given)	0.71	0.0275	0.0176	1.36 (inactive)	-0.121	-0.0788	0.459	0.533	0.133	1.49	-1.15	-0.803	-0.136	-0.0487	-0.472	-0.0512	0.0723	-0.0446	-0.0327	-0.086
C=C(COC)/C(=C/C[C@H](OC(=O)c1ccncc1)c1ccc(CO)o1)c1cc(C(=O)OC)ccc1OC	1.69	-0.0393	-0.0885	-0.647 (inactive)	1.37	0.637	0.0603	1.15	0.82	1.34	0.822	-0.718	0.208	0.0845	-0.409	-0.0107	-0.0553	-0.0446	0.0683	0.318
